According to PubChem BioAssay (NCI):
Compounds without any hit were thinned out: in the full panel of roughly 79,000, 15% have a hit. Unmarked numbers belong to inactive results. Calls of active or inactive are those of the source. Cut-off read from the data, not from the text of the source: active = growth inhibition above about 70%; inactive = the rest.

Legend:
[1] = NCI Yeast Anticancer Drug Screen. Data for the rad50 strain (AID 155);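 note: 0% = growth of vehicle-only cultures of the same strain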; details: S. cerevisiae rad50 strain growth inhibition, hits give high values
Outline: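 Genetically altered yeast (DNA repair pathway); compound treatment; growth inhibition vs vehicle ctrl.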

[2] = NCI Yeast Anticancer Drug Screen. Data for the mec2-1 strain (AID 157); details: S. cerevisiae mec2-1 strain, hits give high values
Outline: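 Mutant yeast (mec2-1) grown with compound; growth inhibition relative to vehicle control reported.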

[3] = NCI Yeast Anticancer Drug Screen. Data for the sgs1 mgt1 strain (AID 161);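 note: 0% = growth of cultures given vehicle only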; details: S. cerevisiae sgs1 mgt1 strain, hits give high values
Outline: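 Percent growth inhibition was derived by comparing compound-exposed mutant yeast with vehicle-exposed cultures. The strain carries alterations in DNA damage repair.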

[4] = NCI Yeast Anticancer Drug Screen. Data for the cln2 rad14 strain (AID 165);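 note: 0% = growth equal to vehicle treated cultures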; details: S. cerevisiae cln2 rad14 strain, hits give high values
Outline: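 Readout is yeast growth inhibition versus vehicle-treated controls, using a strain with cln2 and rad14 alterations exposed to compound.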

[5] = NCI Yeast Anticancer Drug Screen. Data for the bub3 strain (AID 167); details: S. cerevisiae bub3 mutant strain, hits give high values
Outline: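 Yeast carrying a defined mutation is treated with each compound, and growth is compared with that of vehicle-exposed cells to give inhibition.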

[6] = NCI Yeast Anticancer Drug Screen. Data for the mlh1 rad18 strain (AID 175); details: S. cerevisiae mlh1 rad18 strain growth inhibition, hits give high values
Outline: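 Genetically defined yeast (DNA repair-deficient) exposed to compounds; growth inhibition determined relative to vehicle.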

[7] = at 5.0 µM (retest, dose inferred, filed as 0.5)
[8] = at 50.0 µM (retest, dose inferred, filed as 5.0)

Structure (SMILES) | growth inhibition [1, 7] [%] | growth inhibition [1, 8] | growth inhibition ([1]; at 50.0 µM) | growth inhibition [2, 7] | growth inhibition [2, 8] | growth inhibition ([2]; at 50.0 µM) | growth inhibition [3, 7] | growth inhibition [3, 8] | growth inhibition ([3]; at 50.0 µM) | growth inhibition [4, 7] | growth inhibition [4, 8] | growth inhibition ([4]; at 50.0 µM) | growth inhibition [5, 7] | growth inhibition [5, 8] | growth inhibition ([5]; at 50.0 µM) | growth inhibition [6, 7] [%] | growth inhibition [6, 8] | growth inhibition ([6]; at 50.0 µM)
Cc1c(N=Nc2ccc(Br)cc2)c(-c2ccccc2)nn1C(=S)S | -1 | 20% | 88.7% (active) | 2% | 26% | 88% (active) | 3% | 45% | 90.5% (active) | 4% | 34% | 51.5% | 3% | 74% (active) | 86.6% (active) | 1 | 31% | 92.7% (active)
CCN(CCO)CC1OC(OC)C2OC(C)(C)OC12 (stereo not given) | -1 | 83% (active) | 10% | 0% | 91% (active) | 2.55% | -2% | 84% (active) | -0.9% | -3% | 83% (active) | 85.8% (active) | -2% | 89% (active) | 24.5% | -1 | 90% (active) | 35.7%
C/C(=N/NC(=S)Nc1cccc(C)c1)c1ccccn1 | 62 | 99% (active) | 80.2% (active) | 91% (active) | 99% (active) | 85.9% (active) | 75% (active) | 99% (active) | 88.3% (active) | 94% (active) | 99% (active) | 88.9% (active) | 96% (active) | 99% (active) | 90.3% (active) | 68 | 99% (active) | 91% (active)
O=C([O-])C[n+]1c(/C=C/c2ccccc2)ccc2ccccc21 | -2 | 69% | 37.1% | -3% | 87% (active) | 5.35% | -6% | 92% (active) | 28.9% | -3% | 85% (active) | 13.9% | 2% | 84% (active) | 6.8% | 0 | 94% (active) | 32.3%
Cc1ccccc1C(O)(c1ccccc1C)C1(O)CCN(C)CC1 | 0 | -3% | 86.2% (active) | -4% | 0% | 96.7% (active) | 2% | -10% | 96.2% (active) | -7% | -11% | 91.8% (active) | -4% | -11% | 96.2% (active) | 13 | -2% | 98.7% (active)
O=S1(=O)c2ccccc2C(=NO)c2ccccc21 | -5 | -9% | -7.95% | -3% | -26% | 13.2% | -7% | -21% | -15.4% | 3% | 0% | 66% | -1% | -17% | 7.7% | -3 | -21% | -3.55%
CCCCCCCCC1N(C)CCCN1C | -76 | 97% (active) | 99.5% (active) | -51% | 98% (active) | 99.6% (active) | -37% | 98% (active) | 49% | -56% | 98% (active) | 98.3% (active) | -52% | 98% (active) | 99% (active) | -102 | 98% (active) | 99.5% (active)
O=C1C/C(=C\c2ccccc2)C(=O)c2ccccc2N1 | 0 | 20% | 57.8% | -3% | 16% | 41.8% | -9% | 27% | 76% (active) | 1% | 6% | 33.6% | -23% | 19% | 67% | -18 | 18% | 60.5%
CN(C)c1ccc(/C=C(/NC(=O)c2ccccc2)c2nc3ccc(Cl)cc3[nH]2)cc1 | 16 | 16% | 64.7% | 6% | 6% | 68.3% | -2% | -2% | 67.2% | 16% | 16% | 60.5% | -8% | -8% | 71.5% (active) | -25 | -25% | 73.8% (active)
CC(C)(N)COB(c1ccccc1)c1ccccc1 | 10 | 99% (active) | 99.7% (active) | -5% | 99% (active) | 99.8% (active) | -1% | 99% (active) | 99.8% (active) | 0% | 99% (active) | 99.5% (active) | -4% | 98% (active) | 99.8% (active) | -7 | 99% (active) | 99.5% (active)
